Assay outcomes (PubChem BioAssay)
Compounds with a hit are over-represented: about 2.4% of the library has one in this group of screens.
AmpC inh det = inhibitors of E. coli AmpC beta-lactamase with detergent; P00811; 71,000 tested, 0.09% active; AID 584; Potency, µM (series often up to 28.7 µM), for the others: at the top dose activity change, negative = inhibition; purified AmpC, nitrocefin hydrolysis with detergent; active means well fitted curve in the direction sought with a large enough effect; inconclusive means small, poorly fitted or top-dose-only effect; further: on the % scale 0 is the no-effect control and ±100 the full control effect
Target sequence (P00811 whole entry, looked up): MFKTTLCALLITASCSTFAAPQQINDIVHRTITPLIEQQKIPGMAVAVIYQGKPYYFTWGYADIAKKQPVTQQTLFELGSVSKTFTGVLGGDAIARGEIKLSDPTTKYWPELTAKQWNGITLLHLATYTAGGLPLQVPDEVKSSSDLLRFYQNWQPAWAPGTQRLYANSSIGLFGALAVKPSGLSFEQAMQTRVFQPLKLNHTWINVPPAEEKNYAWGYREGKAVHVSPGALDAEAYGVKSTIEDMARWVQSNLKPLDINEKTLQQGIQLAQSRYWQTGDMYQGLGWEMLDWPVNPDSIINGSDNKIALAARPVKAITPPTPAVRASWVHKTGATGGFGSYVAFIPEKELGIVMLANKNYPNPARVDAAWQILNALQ
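E. coli AmpC (5.3 nM) in 20 mM phosphate pH 7.0 with 0.01% Triton X-100, preincubated 15 min RT with compound; nitrocefin (2 uL of 800 uM stock) hydrolysis followed by 480 nm absorbance every 20 s over 4 min.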
Anthrax LT inh = anthrax lethal toxin internalization inhibition | Potency, µM (highest dose often 40 µM), inactives show top-dose activity change, negative = inhibition, actives largely listed as inhibitors | AID 912 | Cells, anthrax lethal toxin internalization, FRET ratio (460/530) | 70,000 tested, 0.67% active; further: on the % scale 0 is the no-effect control and ±100 the full control effect; nearly all actives have a fitted effect of over 50% in size
SmPrx2 inh = inhibitors of Schistosoma mansoni peroxiredoxin 2; S. mansoni Prx2 activity coupled to TGR/GSH (TGR is thioredoxin glutathione reductase), NADPH fluorescence loss, qHTS; Potency, µM; 65,000 tested, 0.07% active; AID 448
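Prx2 activity was followed as the loss of NADPH fluorescence (ex 365/em 450 nm), read every 30 sec for 8 min after H2O2 start. The enzyme mix (50 nM Prx2, 25 nM TGR, GSH, NADPH; pH 7.4 phosphate buffer) was incubated with compound for 15 min at room temperature first.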
AmpC inh no det = inhibitors of E. coli AmpC beta-lactamase without detergent; P00811; AmpC nitrocefin hydrolysis, absorbance 480 nm, no detergent; Potency, µM (doses to about 28.7 µM), for the others: at the highest dose activity change, negative = inhibition; 71,000 tested, 1.8% active; further: % of control where 0% means no effect
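AmpC in 20 mM phosphate buffer pH 7.0 was preincubated 15 min at room temperature with compounds. Nitrocefin (800 uM stock) was then added and hydrolysis followed at 480 nm every 20 s for 4 min.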
* hit, by the source's call; ? = inconclusive; nt = no result given; [ ] = another dose, or the depositor's remark. Unless noted, the call rests on the fitted dose curve. Potency means the concentration at half of the fitted maximal effect.

SMILES	AmpC inh det	Anthrax LT inh	SmPrx2 inh	AmpC inh no det
O=C(c1ccc(CS(=O)(=O)c2ccccc2)o1)N1CCOCC1	10%	-14%	>57	2.5µM*[single pt active]
CC1=CC(=O)NP(=O)(Oc2ccc3ccccc3c2)N1 (configuration not stated)	5%	?	0.57*	-13%
CCOc1ccc2nc(NC(=O)CN3CCC(n4nnc5cc(F)ccc54)CC3)sc2c1	-5%	13µM*	>57	52%
CCC(C)N(CCNC(=O)CC1Oc2ccccc2NC1=O)C1CCCCC1 (configuration not stated)	7%	-19%	>57	4µM*[single pt active]
Cc1ccc2oc(=O)c3cc(C(=O)N4CCN(C(=O)c5ccco5)CC4)sc3c2c1	13%	-4%	>57	2%
O=C(CN1C(=O)C2C3C=CC(C3)C2C1=O)Nc1ccc2nccnc2c1 (configuration not stated)	13%	7%	>57	4µM*[single pt active]
CCc1ccc(C2CC(c3ccc(Cl)cc3)n3nc(N)nc3N2)cc1 (configuration not stated)	13%	3%	>57	4µM*[single pt active]
CCC(C)[C@@H](NC(=O)OC(C)(C)C)c1nnc(S(=O)(=O)Cc2cccc(C)c2)o1 (some centres not stated)	4µM*	?	>57	7.9µM*
C[N+](=O)[O-]	9%	nt	nt	-5%
Cc1ccc(S(=O)(=O)NCc2ccncc2)cc1	-5%	-3%	>57	-8%
CCOc1ccc(C2CC(c3cccc(C)c3)n3ncnc3N2)cc1 (configuration not stated)	13%	-13%	>57	83%
O=C(CSc1nnc2scc(-c3ccccc3)n12)NCc1ccc2c(c1)OCO2	12%	9%	>57	-2%
Nc1nc2c(s1)CCc1c-2cnn1-c1ccccc1	-7%	10µM*	>57	6%
CCOc1cc(C2CC(=O)N3CN(C4CCCCC4)CSC3=C2C#N)ccc1O (configuration not stated)	12%	-7%	>57	2.5µM*
O=c1cc(CF)[nH]c(=S)[nH]1	-1%[5.75 µM]	-10%[8 µM]	>57	-2%[5.75 µM]
O=C(NCCN1CCN(c2ccccc2F)CC1)C1CCCN(S(=O)(=O)c2cnc[nH]2)C1 (configuration not stated)	10%	-7%	>57	4µM*[single pt active]
O=C(Nc1ccccc1)c1ccc2nc(-c3ccco3)c(-c3ccco3)nc2c1	-7%	?	>57	-3%
CCOC(=O)c1ccc2ncc(C(=O)OCC)c(NCCN(C)C)c2c1	14%	1%	>57	3.2µM*[single pt active]
Cc1ncc(CO)c2cc(S(=O)(=O)c3ccc(F)cc3)c(=O)oc12	13%	0%	17*	4µM*[single pt active]
CN1CCN([C@@H]2Cc3ccccc3Sc3ccc(Cl)cc32)CC1	0%	?	>57	63%
Cc1ccc2c(c1)NC(=O)C(CC(=O)NCc1ccc(F)cc1)O2 (configuration not stated)	10%	-6%	>57	?
COc1ccc(NC(=O)Nc2nnc(N3CCC(C)CC3)s2)cc1OC	18%	-1%	>57	4µM*[single pt active]
COCCCNC(=O)c1cc2c(=O)n(C)c3ccccc3c2n1C	9%	13%	>57	4µM*[single pt active]
CC(=O)N1C[C@@H]2C[C@H](C1)c1cccc(=O)n1C2	2%	?	>57	3%
Cc1nnc(SCC(=O)Nc2nsc(-c3ccccc3)n2)s1	-4%	nt	>57	-12%
SMILES	AmpC inh det	Anthrax LT inh	SmPrx2 inh	AmpC inh no det
Clc1ccc(C(c2ccccc2Cl)C(Cl)(Cl)Cl)cc1 (configuration not stated)	12%	?	nt	-22%
CC1(C)OCC(CSC2=C(SCC3COC(C)(C)O3)C(=O)c3ncccc3C2=O)O1 (configuration not stated)	14%	?	nt	16%
COC(=O)[C@H]1[C@@H]2C[C@H]3c4[nH]c5ccccc5c4CCN3C[C@@H]2CC[C@@H]1O	1%	-7%	>57	10%
CC(=O)O[C@H]1CC[C@@]2(C)[C@@H](CC[C@@]3(C)[C@H]2C(=O)C=C2[C@H]4C[C@](C)(C(=O)OCCN5CCCCC5)CC[C@]4(C)CC[C@@]23C)C1(C)C	3%	?	>57	13%
COc1cc(OC)c(C(=O)Oc2ccc3c(c2)OCO3)cc1OC	-2%	?	>57	47%
CCNc1ncc2nc(-c3cccs3)c(=O)n(CCC#N)c2n1	1%	?	>57	55%
CO[C@@H]1COC(=O)[C@H](C)NC(=O)[C@@H](C)COC(=O)[C@H](C)NC(=O)C/C=C\[C@H]1C	nt	-2%[8 µM]	nt	nt
CCOc1ccc2nc(NC(=O)COC)sc2c1	-4%	6%	>57	8%
COc1ccc(-c2nc3cnc(N(C)C)nc3n(C)c2=O)cc1	-1%	?	>57	-6%
COc1ccc(N(CC(=O)N2CC=C(c3ccccc3)CC2)S(=O)(=O)c2c(C)noc2C)cc1	13%	?	>57	4µM*[single pt active]
Cc1ccc(S(=O)(=O)n2nc(C)c(Br)c2C)c(C)c1C	8%	13µM*	>57	-8%
Cc1noc(C)c1C(=O)N1CCC[C@@]2(CCN(c3cccc(-c4ccccc4)c3)C2)C1	2%	-14%	>57	149%
COc1cccc(C2CC(c3ccc(C)cc3)Nc3nc(N)nn32)c1 (configuration not stated)	7%	-1%	>57	4µM*[single pt active]
CC(C)CCSc1nnc(Cn2c(=O)sc3ccccc32)n1C	14%	-13%	>57	4µM*[single pt active]
COc1cccc(-c2nc(CS(=O)CC(=O)NC3CCCC3)c(C)o2)c1 (configuration not stated)	8%	4%	>57	4µM*[single pt active]
COc1cc(C(=O)OCC(=O)Nc2cc(C)on2)ccc1OCc1ccccc1Cl	-2%	2%	>57	13µM*
NC(=O)c1ccsc1NC(=O)COC(=O)c1ccccc1NCc1ccco1	3%	?	>57	5µM*
CC1=C(C(=O)OC(C)C)C(c2cccs2)n2ncnc2N1 (configuration not stated)	13%	?	>57	4µM*[single pt active]
O=S(=O)(c1ccc2c(c1)OCCO2)N1CCC(c2nc3ccc(Cl)cc3[nH]2)CC1	0%	13µM*	>57	-24%
CC(C)CC(C(=O)Nc1oc(-c2ccco2)c(-c2ccco2)c1C#N)N1C(=O)c2ccccc2C1=O (configuration not stated)	18%	?	>57	5µM*
Fc1ccc(OCc2nc(-c3ccc(Br)o3)no2)c(F)c1	10%	?	>57	2.5µM*[single pt active]
CCOC(=O)C1=C(C)N=c2s/c(=C\c3cccn3C)c(=O)n2C1c1cccc(OC)c1OC (configuration not stated)	10%	?	nt	33%
Cc1ccc2cccc(OC(=O)N(C)c3ccccc3)c2n1	4%	16µM*	nt	33%
O=C1C2=CC[C@H]3C(=O)N(C4CCCCC4)C(=O)[C@@H]3[C@@H]2[C@H](O)[C@@H]2O[C@H]12	nt	9%[8 µM]	nt	nt
Cn1c(Cn2c(=O)sc3ccccc32)nnc1SCC(=O)N1CCc2ccccc21	12%	-4%	>57	4µM*[single pt active]
CC(C)OCCCNC(=O)Cn1ncc2c(=O)oc3ccccc3c21	-4%	5%	>57	1%
Cc1c(C(=O)c2ccc3ccccc3c2)c2cccc3c2n1[C@H](CN1CCOCC1)CO3	-6%	2µM*	>26	115%
COC(=O)C(CC(=O)c1ccc(Br)cc1)n1ccnc1 (configuration not stated)	-4%	13µM*	>57	7%
COc1ccc(C2CC(=O)N3CN(Cc4ccco4)CSC3=C2C#N)cc1 (configuration not stated)	-3%	?	>57	-4%
